Results: PubChem BioAssay AID778 (Sanford-Burnham Center for Chemical Genomics, 2007)
Screen size: about 96,000 compounds; about 20,000 (21%) were called active. A selection follows. Values without a mark were called inactive.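 The calls were made as follows: active = CYP2C19 inhibition above a set limit at 5 µM in the primary screen (cut at about 50% in these data); inactive = the rest.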

biological target: Cytochrome P450 2C19 (Homo sapiens) (UniProt P33261); assay: blockers of cytochrome P450 2C19 activity – biochemical, luminescence, ADME assay, primary screen (AID 778); conditions: CYP2C19 Supersomes, luciferin-H EGE luminescence, 30 min; at 5 µM; stronger effect = higher value;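 also: plate controls were negative control wells for no effect and 2.5 mM tranylcypromine positive control for full effect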
Sequence (P33261 whole entry, looked up): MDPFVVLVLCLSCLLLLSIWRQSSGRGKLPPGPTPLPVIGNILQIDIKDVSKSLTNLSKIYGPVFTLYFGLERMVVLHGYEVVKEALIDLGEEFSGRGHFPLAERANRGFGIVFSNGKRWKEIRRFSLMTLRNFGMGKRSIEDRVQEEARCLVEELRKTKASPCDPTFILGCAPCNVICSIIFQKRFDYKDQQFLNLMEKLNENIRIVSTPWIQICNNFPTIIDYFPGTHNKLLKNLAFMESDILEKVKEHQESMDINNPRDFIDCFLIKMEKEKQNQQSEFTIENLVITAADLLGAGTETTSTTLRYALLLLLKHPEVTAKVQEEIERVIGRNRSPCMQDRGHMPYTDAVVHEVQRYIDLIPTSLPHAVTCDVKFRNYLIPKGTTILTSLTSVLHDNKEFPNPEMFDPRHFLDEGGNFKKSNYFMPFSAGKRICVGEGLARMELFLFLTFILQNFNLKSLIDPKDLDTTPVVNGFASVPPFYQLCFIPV

Compound	inhibition
CCC(=O)N1c2ccc(S(=O)(=O)CCC(=O)N3CCN(c4ccccc4)CC3)cc2CC1C (configuration not stated)	26.2%
COc1ccc(CCNC(=O)C2CCCN(Cc3nc(-c4cccc(Cl)c4)oc3C)C2)cc1OC (configuration not stated)	87.1% (active)
O=S(=O)(NCCNS(=O)(=O)c1ccccc1)c1ccccc1	89% (active)
O=C(NCCCCc1ccccc1)C1CC(c2ccc([N+](=O)[O-])cc2)=NO1 (configuration not stated)	9.5%
Cc1[nH]c2ccc(S(N)(=O)=O)cc2c1C	13%
Cc1cc(O)cc(O)c1C(=O)Cc1cnn(-c2ccccc2)c1	56.7% (active)
Cc1ccc(S(=O)(=O)Nc2nc3ccccc3nc2N2CCc3ccccc3C2)cc1	40.6%
CN(C)/C(CN1CCCCC1)=C1\N=C(c2ccccc2)OC1=O	63.8% (active)
FC(F)(F)c1cnc(Oc2ccccc2-c2nnc(-c3ccc(Cl)cc3)o2)c(Cl)c1	66.1% (active)
Cc1ccc(Oc2ccc3c(c2)C(=O)N(c2cccc4cccnc24)C3=O)cc1	-1.5%
CCn1c(SCC(=O)c2ccc(Cl)s2)nnc1-c1cccs1	94.2% (active)
COc1ccc(CCNC(=O)c2ccco2)cc1	55.3% (active)
CCC(C)(NC(=O)c1ccccn1)C(=O)NC1CCCCC1 (configuration not stated)	17.6%
COc1ccccc1C(=O)Nc1ccc(NC(=O)c2ccco2)c(C)c1	45.5%
O=c1/c(=C/c2ccc(CNS(=O)(=O)c3ccccc3)o2)sc2n1CCN=2	52.4% (active)
Cc1ccc2nc(NC(=O)C3CCN(S(=O)(=O)c4ccc5c(c4)oc(=O)n5C)CC3)sc2c1	6.1%
CCOC(=O)C1=C(CC)Nc2ccccc2N=C1NC(=O)c1cccc(S(=O)(=O)N2CCCC2)c1	54.2% (active)
O=C(CNC(=O)OCc1ccccc1)Oc1cc2oc(=O)cc(-c3ccccc3)c2cc1Cl	27.8%
CCOc1cccc(C(=O)Nc2nnc(-c3cccs3)s2)c1	2.2%
CCSc1nc(C)nc2c1oc1ccccc12	15.2%
O=C(CSC1=Nc2ccccc2C2=NC(c3ccccc3)C(=O)N12)NCC1CCCO1 (configuration not stated)	29.1%
COc1ccc(N=Cc2c(O)[nH]c3ccccc23)cc1OC	32.9%
COc1ccc(C2C(C(=O)Nc3ccccc3OC)=C(C)Nc3nnnn32)c(OC)c1 (configuration not stated)	32.5%
O=C(CCCn1c(SCC(=O)c2ccccc2)nc2ccccc2c1=O)NCC1CCCO1 (configuration not stated)	58.1% (active)
CC1=NN(C(C)C)C(=O)C1	-6.9%

Compound	inhibition
O=C(O)Cc1ccc(NC(=O)c2cccs2)cc1	1.3%
CCOC(=O)N1CCN(C(=O)c2cn(C)c3ccc(S(=O)(=O)N4CCCC4)cc3c2=O)CC1	-12.6%
CN(C(=O)c1ccccn1)c1nnc(-c2ccccn2)s1	1.1%
CC(C)Cc1nc(N2CCOCC2)c(C#N)c2c1CCC2	39.8%
CN(C(=O)c1ccno1)c1nnc(-c2cccnc2)s1	-0.7%
COCCNC(=O)C(c1ccc(C)o1)N(Cc1cccs1)C(=O)c1snc(C(N)=O)c1N (configuration not stated)	2.1%
COc1ccc(-c2n[nH]c(C)c2-c2ccc(OC)c(OC)c2)c(O)c1	98.5% (active)
CCSc1ccccc1C(=O)NCc1ccc(OC)cc1	96.2% (active)
CCc1nc2oc3ccccc3c(=O)c2c(=O)n1Cc1ccc(OC)cc1	-0.6%
O=C(c1cccc2ccccc12)N1CCN(c2ccccc2F)CC1	35.4%
Cn1c(=O)c2c(nc(SCCNS(=O)(=O)c3ccccc3)n2C)n(C)c1=O	73.3% (active)
CC(N=Cc1nc(-c2ccccc2)oc1O)c1ccccc1 (configuration not stated)	71.8% (active)
CCCSC(=S)NC1CCS(=O)(=O)C1 (configuration not stated)	13.9%
O=C(NCCN1CCOCC1)c1c(F)c(F)c(F)c(F)c1F	-10.6%
COC(=O)c1cc(C(=O)CSc2nc(C)cc(C)n2)ccc1O	23.3%
CC(C)Cc1cc(C(=O)Nc2cc(Br)ccc2O)no1	-2.9%
COc1ccc(NC(=O)Nc2ccc3nc(C)c(C)nc3c2)cc1	3.2%
O=C(CN1CCN(C(=O)c2cccc(F)c2)CC1)Nc1ccccc1F	42.8%
CNC(=O)CN1C(=O)c2ccccc2S1(=O)=O	-9.3%
CCCCCCC(=O)Nc1nc(C)c(-c2csc(Nc3cc(Cl)ccc3OC)n2)s1	-7.7%
O=C1CCCCC(=O)c2ccccc2N1	12.2%
CC(=NCC1CCCO1)c1c(O)[nH]c(=O)[nH]c1=O (configuration not stated)	-7.7%
COc1ccc2c(c1OC)C(=O)OC2c1c(O)nc(SC)n(-c2ccccc2)c1=O (configuration not stated)	-15.5%
COc1ccc(NC(=S)N2N=CCC2c2ccccc2)cc1 (configuration not stated)	41.5%
O/N=C1\CC2(Cc3nonc31)OCCO2	-5.4%

Compound	inhibition
Cc1ccc2[nH]c(=O)c(CN(CCCN(C)C)C(=O)Nc3cccc(Cl)c3)cc2c1	-4.4%
CC(C)Cc1ccc(S(=O)(=O)N2CCN(C(=O)c3ccco3)CC2)cc1	28.1%
Cc1ccc2nc3n(c(=O)c2c1)CCC3	-4.2%
O=c1cc(N2CCN(Cc3ccccc3)CC2)c(-c2ccccc2)n[nH]1	19%
CC1=NCCN1S(=O)(=O)c1ccc(Br)c(C)c1	27.7%
O=C1CCCC2=C1C(c1cccs1)n1nc(SCc3ccccc3)nc1N2 (configuration not stated)	-10.3%
O=C(CSCc1c(Cl)cccc1Cl)NN1C(=O)c2ccccc2C1=O	43.5%
O=C1C(Cl)=C(N2CCOCC2)C(=O)N1c1ccccc1	84.7% (active)
O=C(CSc1nnc(-c2ccco2)n1Cc1ccccc1)NC(=O)NCc1ccco1	50.1% (active)
CCOc1ccc(Nc2nc(Cc3nnc(SCC(=O)c4ccc(C)cc4)o3)cs2)cc1	46.9%
CCOC(=O)NC(C(F)(F)F)(C(F)(F)F)P(=O)(c1ccccc1)c1ccccc1	-3.8%
COc1ccc(NC(=O)c2ccc(OC)cc2)cc1	-5.6%
CC(C)(C)NC(=O)NC(=O)COC(=O)Cn1c(C(F)(F)F)nc2ccccc21	54.6% (active)
O=C(Nc1cc(N2CCOCC2)ncn1)NC1(C(F)(F)F)Oc2ccc(Cl)cc2O1 (configuration not stated)	1%
CC(C)(C)NC(=O)COc1ccc(CNc2ccc3[nH]c(=O)[nH]c3c2)cc1	11.8%
O=C(NCc1ccc2c(c1)OCO2)c1ccc2c(c1)C(=O)N(CC1CCCO1)C2=O (configuration not stated)	-1.9%
Cc1ccc(-n2c(=O)cc(N3CCN(Cc4ccccc4)CC3)[nH]c2=O)cc1	1.5%
CCC(C)NC(=O)N[C@@H](CCSC)C(=O)O (some centres not stated)	-1.9%
O=C1c2oc3ccccc3c(=O)c2C(c2cccc(O)c2)N1c1ccccn1 (configuration not stated)	38.4%
COC(=O)C1=C(C)Nc2ncnn2C1c1ccco1 (configuration not stated)	-5.4%
COC(=O)c1nc(NC(=O)c2ccccc2)n[nH]1	1.9%
CC(=O)OC(C(=O)NC1CCCCC1)c1ccccc1 (configuration not stated)	20.2%
O=C(c1ccccc1)c1cccn1CC(=O)N1CCN(c2ccc(F)cc2)CC1	33.3%
CN(C)c1ccc(CNC2C3CC4CC(C3)CC2C4)cc1 (configuration not stated)	75.5% (active)
CC(=O)Cc1nsc(NC(=O)c2ccc(COc3ccc(C)cc3)o2)n1	22.2%

Compound	inhibition
CCOc1ccc(NC(=O)N(CC(C)C)CC(C)C)cc1	11.8%
C=CCn1c(=N)n(CC(O)COc2ccc(OC)cc2)c2ccccc21 (configuration not stated)	12.4%
CCOC(=O)CSc1nnc(CNc2nc(-c3ccccc3)cs2)n1C	35%
COc1ccc(-n2nnc3c(=O)n(CC(=O)OCc4ccccc4)cnc32)cc1	3.9%
Oc1ccccc1/C=N/n1c(-c2cccs2)n[nH]c1=S	-14.5%
O=C(NCCCCO)C(F)(F)C(F)(F)C(F)(F)C(=O)NCCCCO	9.4%
Cc1c(-c2ccccc2)nc(N)c(C#N)c1-c1cccs1	0.7%
O=C(Cc1ccc(-n2c(=O)c3sccc3n(Cc3ccc(F)cc3)c2=O)cc1)NCc1ccco1	49.5%
O=Cc1c(N2CCN(c3cccc(Cl)c3)CC2)nc2ccccn2c1=O	99.4% (active)
CCOC(=O)CN(Cc1ccc(OC)c(OC)c1)S(=O)(=O)c1ccc(OC)cc1	81.1% (active)
O=C(CCCC(=O)N(CC(=O)NC1CCCC1)Cc1ccccc1Cl)Nc1ccccn1	77.5% (active)
Cc1sc(NC(=S)NC(=O)c2cccs2)nc1-c1ccc(CC(C)C)cc1	4.5%
Cc1ccccc1OCC(=O)NCC(=O)OCC(=O)c1ccc2ccccc2c1	-2%
O=C(c1ccc(Cl)cc1)c1ccc(OCC(O)CN2CCCCC2)cc1 (configuration not stated)	8.8%
Cc1cccc(N2CCN(S(=O)(=O)c3ccc4[nH]c(=O)c(=O)[nH]c4c3)CC2C)c1 (configuration not stated)	19.7%
O=C(CN1C(=O)COc2ccccc21)NCCN1CCc2ccccc2C1	53.3% (active)
Cc1cc(C)nc(SC(C)C(=O)N/N=C/c2cccs2)n1 (configuration not stated)	20.8%
CN1C(=O)CC(N2CCN(c3ccccn3)CC2)C1=O (configuration not stated)	17.8%
C/C(N)=C(\C#N)C(=O)NCCc1ccccn1	-6.3%
C/C=C/C(=O)OCC(=O)Nc1ccc(F)cc1Cl	16.4%
CC(C)CNC(=O)C1CCCN(S(=O)(=O)c2ccc(-n3cnnn3)cc2)C1 (configuration not stated)	-17.5%
O=C(CSc1nc(C2CC2)nc2ccccc12)Nc1ccc2c(c1)OCCO2	19.7%
